# Experimental data as given in PubChem BioAssay (NCI).
# “And” between values parts separate entries of the source, which are not always exact repeats. Equal values may be shown once. This is part of a sample that, as a whole, favours compounds with a hit. Of some 83,000 tested, about 20% had one in any assay.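 Interpretation: 100, growth as untreated; towards 0, rising growth inhibition; 0, no net growth; 0 to -100, cell death. Compounds scoring below 10 were considered active.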 The source made the active and inactive calls.
# Columns and labels:
# Experiment in all cases: NCI-60 one-dose screen, 48 h (100 = growth as untreated, 0 = no growth, -100 = all killed)
# Details in all cases: 10 µM unless noted
# HCT-15 colon = system: HCT-15 colon
# HT29 colon = system: HT29 colon
# SNB-75 CNS = system: SNB-75 CNS
# SNB-19 CNS = system: SNB-19 CNS
# U251 CNS = system: U251 CNS
# PC-3 prostate = system: PC-3 prostate
# SK-MEL-5 melanoma = system: SK-MEL-5 melanoma
# UACC-62 melanoma = system: UACC-62 melanoma
# LOX IMVI melanoma = system: LOX IMVI melanoma
# SK-MEL-28 melanoma = system: SK-MEL-28 melanoma
# SK-MEL-2 melanoma = system: SK-MEL-2 melanoma
# UO-31 renal = system: UO-31 renal
# ACHN renal = system: ACHN renal
# CAKI-1 renal = system: CAKI-1 renal
# A498 renal = system: A498 renal
# HL-60(TB) leukemia = system: HL-60(TB) leukemia
# CCRF-CEM leukemia = system: CCRF-CEM leukemia
# EKVX NSCLC = system: EKVX NSCLC
# SN12C renal = system: SN12C renal
# TK-10 renal = system: TK-10 renal
SMILES,growth (HCT-15 colon),growth (HT29 colon),growth (SNB-75 CNS),growth (SNB-19 CNS),growth (U251 CNS),growth (PC-3 prostate),growth (SK-MEL-5 melanoma),growth (UACC-62 melanoma),growth (LOX IMVI melanoma),growth (SK-MEL-28 melanoma),growth (SK-MEL-2 melanoma),growth (UO-31 renal),growth (ACHN renal),growth (CAKI-1 renal),growth (A498 renal),growth (HL-60(TB) leukemia),growth (CCRF-CEM leukemia),growth (EKVX NSCLC),growth (SN12C renal),growth (TK-10 renal)
CCOP(=O)(OCC)C(=O)N(CC)CC,98.4% (inactive),114% (inactive),102% (inactive),103% (inactive),95% (inactive),96.5% (inactive),94.4% (inactive),107% (inactive),104% (inactive),115% (inactive),103% (inactive),104% (inactive),105% (inactive),103% (inactive),95.4% (inactive),91.8% (inactive),89.1% (inactive),–,–,–
O=C(CCCN1CCC2(CC1)C(=O)NCN2c1ccccc1)c1ccc(F)cc1,100% (inactive) and 78.4% (inactive),60.8% (inactive) and 21.9% (inactive),109% (inactive) and 105% (inactive),98.1% (inactive) and 66.6% (inactive),98.6% (inactive) and 78.7% (inactive),106% (inactive) and 77.6% (inactive),56.9% (inactive) and -23.1% (active),–,103% (inactive) and 67.8% (inactive),114% (inactive) and 120% (inactive),106% (inactive) and 78.5% (inactive),77.1% (inactive) and 66% (inactive),20.3% (inactive),91.6% (inactive) and 15.5% (inactive),50.3% (inactive) and 30.6% (inactive),100% (inactive) and 114% (inactive),–,57.6% (inactive) and 80.6% (inactive),99.6% (inactive) and 84.2% (inactive),115% (inactive) and 99.1% (inactive)
c1ccc2c(c1)O[As](O[As]1Oc3ccccc3O1)O2,29.9% (inactive),24.8% (inactive),1.6% (active),82.9% (inactive),1.07% (active),36.9% (inactive),20.7% (inactive),–,30.9% (inactive),44.4% (inactive),5.79% (active),32.2% (inactive),59.3% (inactive),16.5% (inactive),27.5% (inactive),-28.3% (active),–,–,40.2% (inactive),61.6% (inactive)
COc1cc2c(cc1OC)-c1c3c(cc4c1[C@@H](C2)N(C)CC4)OCO3,29% (inactive),29% (inactive),57.9% (inactive),48.4% (inactive),39.3% (inactive),39.8% (inactive),57.9% (inactive),–,26.2% (inactive),–,87.9% (inactive),9.51% (active),18.6% (inactive),46.9% (inactive),57% (inactive),32.5% (inactive),42.1% (inactive),66.7% (inactive),43.8% (inactive),67.3% (inactive)
CO[C@H]1[C@H](O[C@@H]2C[C@@H]3C/C=C/C(=O)O[C@@H](CO)C[C@H](O)[C@@H]4C[C@H](C)[C@H](C/C=C\C=C\[C@H](C)C[C@H](C2)O3)O4)O[C@@H](C)[C@H](O)[C@H]1O,47.4% (inactive),66.1% (inactive),56.7% (inactive),52.2% (inactive),40.3% (inactive),35% (inactive),19.2% (inactive),–,59.7% (inactive),76.1% (inactive),68.8% (inactive),33.3% (inactive),–,61.6% (inactive),60.6% (inactive),33.2% (inactive),58.7% (inactive),28.7% (inactive),–,32.2% (inactive)
CC/C(=C(\c1ccc(OCCN2CCOCC2)cc1)c1ccc(OC(=O)Cc2ccccc2)cc1)c1ccc(Cl)cc1,112% (inactive),95.1% (inactive),114% (inactive),99.6% (inactive),103% (inactive),95.3% (inactive),107% (inactive),–,99% (inactive),101% (inactive),101% (inactive),87.9% (inactive),117% (inactive),91.9% (inactive),104% (inactive),95.5% (inactive),98.1% (inactive),109% (inactive),98.6% (inactive),93% (inactive)
CCCCCCCCCCCCCCCC[N+](C)(C)C,-37.7% (active) and 23.9% (inactive),-64% (active) and -42.4% (active),-77.5% (active) and -23.3% (active),-71.2% (active) and -40.6% (active),-75.5% (active) and -94.2% (active),-40.8% (active) and -32.8% (active),-94.6% (active) and -73.7% (active),–,-71.6% (active) and -73.9% (active),-74.7% (active) and 25.6% (inactive),-67.6% (active) and -2.51% (active),-82.3% (active) and 62.9% (inactive),19.4% (inactive),-58.7% (active) and 18.4% (inactive),-58% (active) and 25.3% (inactive),-66.6% (active) and -38.9% (active),-51.4% (active) and 1.36% (active),-51.6% (active) and 29.3% (inactive),-87.8% (active),-72.8% (active) and -39.9% (active)
CC[C@H](C)[C@H](NC(=O)CN(C)C)C(=O)N(C)[C@H](C[C@@H](OC(C)=O)c1nc(C(=O)NC23CC(C(=O)OC)(C2)C3)cs1)C(C)C,21.6% (inactive),-1.6% (active),45.1% (inactive),41.5% (inactive),13.5% (inactive),25.8% (inactive),–,24.4% (inactive),19.7% (inactive),66.4% (inactive),37.5% (inactive),50.1% (inactive),46.9% (inactive),51.6% (inactive),9.1% (active),-18.9% (active),6.24% (active),32.8% (inactive),31.3% (inactive),43.5% (inactive)
C[C@]12CCc3sc(Nc4ccc(OC(F)(F)F)cc4)nc3C1=CC[C@@H]1[C@@H]2CC[C@]2(C)C(=O)CC[C@@H]12,38.3% (inactive),13% (inactive),68.6% (inactive),56.5% (inactive),34.1% (inactive),38.6% (inactive),95.9% (inactive),–,34.8% (inactive),65.3% (inactive),61.8% (inactive),54.3% (inactive),–,60.4% (inactive),75% (inactive),44% (inactive),5.05% (active),78.4% (inactive),71.2% (inactive),98.2% (inactive)
NC(N)=NC(N)=Nc1ccc(Cl)cc1,108% (inactive),97.8% (inactive),77.1% (inactive),105% (inactive),113% (inactive),89.5% (inactive),108% (inactive),–,110% (inactive),98.9% (inactive),111% (inactive),95.2% (inactive),93.9% (inactive),–,–,48.4% (inactive),89.7% (inactive),93% (inactive),103% (inactive),115% (inactive)
C[C@]12CCC(=O)C[C@@H]1CC[C@@H]1[C@@H]2CC[C@]2(C)[C@@H](OC(=O)N(CCCl)N=O)CC[C@@H]12,27.9% (inactive),31.6% (inactive),39.4% (inactive),31% (inactive),16.1% (inactive),36.3% (inactive),22.8% (inactive),–,22.6% (inactive),63.1% (inactive),17.7% (inactive),25.4% (inactive),9.18% (active),5.32% (active),43.5% (inactive),-10.5% (active),14.7% (inactive),69.9% (inactive),24% (inactive),32.9% (inactive)
O=C1c2ccccc2C(=O)N1N1CC1c1ccccc1 (centres undefined),101% (inactive),110% (inactive),100% (inactive),104% (inactive),104% (inactive),97.7% (inactive),101% (inactive),–,96.6% (inactive),108% (inactive),–,91.3% (inactive),104% (inactive),95.7% (inactive),104% (inactive),102% (inactive),94.7% (inactive),–,104% (inactive),107% (inactive)
CC[C@H](C)[C@H](NC(=O)CN(C)C)C(=O)N(C)[C@H](C[C@@H](OC(C)=O)c1nc(C(=O)NC23C4C5C2C2C3C4C52C(=O)OC)cs1)C(C)C (some centres undefined),14.7% (inactive),2.31% (active),30.1% (inactive),40.2% (inactive),16.7% (inactive),25.6% (inactive),5.45% (active),–,15.3% (inactive),61.5% (inactive),34% (inactive),54.9% (inactive),42.6% (inactive),44.8% (inactive),-1.71% (active),-26.5% (active),6.24% (active),40.4% (inactive),31.8% (inactive),57.7% (inactive)
Cc1ccc(S(=O)(=O)n2cc([C@@]3(O)C[C@H](CSC#N)OC3=O)c3ccccc32)cc1,70% (inactive),54.3% (inactive),67.8% (inactive),97.5% (inactive),40.9% (inactive),78.5% (inactive),66.6% (inactive),–,49.4% (inactive),96.2% (inactive),61% (inactive),56.2% (inactive),63% (inactive),66.8% (inactive),97.1% (inactive),80.1% (inactive),31.7% (inactive),102% (inactive),60.7% (inactive),64.2% (inactive)
N#CC(C#N)=C(C#N)C#N,97.9% (inactive),110% (inactive),87.7% (inactive),102% (inactive),99.8% (inactive),96.8% (inactive),102% (inactive),101% (inactive),52.3% (inactive),105% (inactive),–,90.9% (inactive),94.8% (inactive),125% (inactive),110% (inactive),107% (inactive),–,–,–,–
O=c1c2ccccc2nc(-c2ccccc2Cl)n1-c1nnc(C(F)(F)F)s1,21.1% (inactive),30.3% (inactive),53.9% (inactive),33.2% (inactive),16.6% (inactive),20% (inactive),9.47% (active),–,31.3% (inactive),30.2% (inactive),–,19.4% (inactive),51.8% (inactive),3.51% (active),-7.82% (active),–,7.41% (active),–,21.9% (inactive),42% (inactive)
